This passage reports growth results from PubChem BioAssay (NCI).

“And” between values parts separate entries of the source, which are not always exact repeats. Identical values can stand only once. Compounds without any hit were thinned out: in the full panel of roughly 83,000, 20% have a hit.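 Single-concentration screen, 48 h exposure, 96-well plates. Endpoint: percent growth. Below 10 = active.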 The source made the active and inactive calls.

For this test, the system named is MDA-MB-468 breast. In words: NCI-60 one-dose screen, 48 h (100 = growth as untreated, 0 = no growth, -100 = all killed). The following applies: 10 µM unless noted.
For `Cc1ccc(N=Nc2ccccc2)cc1`, the growth was 95.2% (inactive).

Regarding `CCCCCn1sc(=O)n(Cc2ccc(CNC(=O)C(C)c3ccc(CC(C)C)cc3)cc2)c1=O` (stereo not given), the growth is 106% (inactive) and -81% (active).

`c1cnc2n[nH]c(Nc3ncnc4c3sc3ncccc34)c2c1`: the growth was 96.5% (inactive).

Take `CCN1CCN(C(=S)SCC(=O)Nc2nc3ccc(OC)cc3s2)CC1`: the growth is 97.7% (inactive).

For the molecule `COc1ccc2c(c1)CCNC21C(=O)Nc2c(Br)cc(Br)cc21` (stereo not given), the growth is 137% (inactive).
